Measured values from PubChem BioAssay AID720542 (National Center for Advancing Translational Sciences (NCATS), 2013).
The campaign covered roughly 360,000 compounds. About 740 (0.21%) were called active. Roughly 2% stayed inconclusive and do not appear here. Shown is part of a subset that was picked to be rich in actives. Unmarked numbers belong to inactive results. Calls follow the shape of the dose curve; as a rule, active = well fitted inhibition curve with a large enough effect; inconclusive = small, poorly fitted or top-dose-only effect; inactive = no such curve, though single readings can be large or run the other way.

Tested on: Plasmodium falciparum AMA1 (3D7) - RON2 peptide interaction
Test: qHTS for Inhibitors of AMA1-RON; Towards Development of Antimalarial Drug Lead: Primary Screen; also: nearly all actives have a fitted effect of over 45% in size;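 as to activity change, negative = inhibition: 0% = vehicle wells and -100% = peptide control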
Conditions: AlphaScreen AMA1-biotinylated RON2 peptide binding; series mostly up to 58.2 µM; activity change, negative = inhibition: at the top concentration
Excerpt: Plasmodium, the causative agent of malaria, is one of the world's deadliest parasitic diseases. Currently there is no vaccine available and there is widespread resistance to common anti-malarial drugs. This warrants novel, alternative approaches for developing improved therapy. During infection, one such essential interaction is between two parasite proteins, the apical membrane antigen1 (AMA1) that is translocated onto the merozoite surface and the rhoptry neck protein 2 (RON2), which is transferred to the red blood cells (RBC) membrane during invasion (Besteiro et.al., 2009). Recently, the Miller lab has shown that the interaction between AMA1 and RON2 is essential for junction formation of the parasite with the host cell (Srinivasan et.al., 2011). The binding of the RON2 peptide to the hydrophobic pocket in AMA triggers the formation of the moving junction which provides a firm anchor for the parasite to pull itself into the RBC using its actin-myosin motor; an irreversible step that commits the parasite for invasion. Only one AMA1 and RON2 genes exists in Plasmodium and there are no alternate pathways. Moreover, the region corresponding to RON2 peptide is conserved in all P. falciparum isolates for which sequences are available. The key residues in the AMA1 hydrophobic pocket that binds RON2 are also conserved and indicate a functional constraint governing this essential step in invasion since a short RON2 peptide (RON2L) corresponding to the binding region on AMA1 is sufficient to compete with the native RON2 protein and inhibits invasion (Tonkin et.al, 2011). Therefore, developing small molecule inhibitors of this interaction offers a promising target opening a new arena for anti-malarial therapeutics drug design.
In collaboration with the Miller lab, a quantitative High Throughput Screen using the AlphScreen technology was developed using a recombinant his-tagged AMA1 and a biotinylated RON2 peptide. This fluorescent screen was assayed against the NIH Molecular Libraries Small Molecule Repository (MLSMR). Inhibition of this protein-protein interaction is the desired outcome of this assay. However, due the limitations of this AlphaScreen assay, a large number of artifacts were observed. An AlphaScreen counterscreen was run to identify the true inhibitors, triage compound activity, and weed out false positives.
NIH Chemical Genomics Center [NCGC]
NIH Molecular Libraries Probe Centers Network [MLPCN]
Assay Submitter (PI): Louis Miller, National Institute of Allergy and Infectious Disease (NIAID)
Two microliters of his-tagged AMA1 3D7 allele protein (final concentration 25 nM) was dispensed into a 1,536-well assay plate. Small molecules and positive control peptides were pin-transferred (23 nL or 46 nL) via Kalypsys pin-tool equipped with a 1,536-pin array, resulting in final compound and peptide concentration ranges of 91.5 nM - 57.2 µM, and 15.6 nM - 2.00 µM, respectively. Unlabeled RON2 peptide or R1 peptide ([…]) that specifically binds the 3D7 AMA1 was used as a positive control that inhibited the binding of RON2L to AMA1. After 15 minutes incubation, 1 uL of biotinylated RON2 peptide (final concentration 25 nM) or buffer were dispensed and the assay plate was incubated for an additional 30 minutes at room temperature and protected from light. This was followed by an addition of 1 uL mixture of donor and acceptor beads (10 ug/mL final concentrations for each). The plates were incubated for 30 min at room temperature and read using the EnVision(R) plate reader (PerkinElmer). Maximum inhibition response was normalized to the positive control signal while no inhibition response was normalized to the DMSO treated wells.
Potency is read from the fitted curve at half-maximal effect.

In order of rising “activity change, negative = inhibition” value:
1. CN(C)c1ccc(C(CC(=O)O)C(=O)O)cc1 (centres undefined)  -25.3%
2. CC(C)(C)c1ccc(NC(=O)COC(=O)CCc2nc3ccccc3c(=O)[nH]2)cc1  -19.8%
3. Cc1cccc(CSc2nc3c(c(=O)n2C)SCC3)c1  -14.7%
4. CCCCCOC(=O)C1=C(C)Nc2nnnn2C1c1ccc(OC)c(OC)c1OC (centres undefined)  -11.7%
5. COc1ccc(CN2C(=O)C(C)S/C2=N/N=C/c2ccco2)cc1 (centres undefined)  -10.8%
6. CCc1ccc(C2C(C#N)=C(N)N(N3CCOCC3)C3=C2C(=O)CC(C)(C)C3)s1 (centres undefined)  -9.12%
7. CCOC(=O)c1ccccc1NC(=O)COC(=O)C(Cc1c[nH]c2ccccc12)NC(C)=O (centres undefined)  -8.99%
8. CCC1SC2=NCCN2C1(O)c1ccc(Cl)cc1 (centres undefined)  -8.79%
9. CCOc1ccccc1-n1c(SCC(=O)NCc2ccco2)nnc1-c1ccncc1  -7.89%
10. CCCCN=C1N/C(=C\c2ccco2)C(=O)N1c1ccccc1  -7.64%
11. O=C1CC(=O)Nc2cc(S(=O)(=O)N3CCN(c4cccc(C(F)(F)F)c4)CC3)ccc2N1  -7.36%
12. N#Cc1ccc(/C=C2\CCn3c2nc2cc(C(=O)O)ccc2c3=O)cc1  -7.09%
13. CC1CCC(NC(=O)CN(C)S(=O)(=O)c2ccc3c(c2)c(=O)n(C)c(=O)n3C)CC1 (centres undefined)  -5.96%
14. CCOC(=O)c1c(-n2cnnn2)sc(C)c1C  -5.49%
15. COc1cccc(N(C(=O)c2snc(C(N)=O)c2N)C(C(=O)NCC2CCCO2)c2c[nH]c3ccccc23)c1 (centres undefined)  -5.17%
16. O=C(Nc1ccc(CSc2ccccc2)cc1)c1ccc(CN2CCOCC2)cc1  -4.5%
17. Cc1ccc(NC(=O)COC(=O)CCc2nc3ccccc3n2-c2ccccc2)c(C)c1  -3.7%
18. C=CCc1cccc2cc(C(=O)Nc3ccc(NC(C)=O)cc3)c(=O)oc12  -3.69%
19. O=S(=O)(c1ccc(Br)cc1)c1nc(-c2ccccc2)oc1NCc1cccnc1  -2.21%
20. CCOc1ccccc1NC(=O)Cn1ncc2ccc([N+](=O)[O-])cc21  -2.2%
21. Cc1ccc(NC(=O)CN2CCCCC2)c2c1CC(C)(C)O2  -1.13%
22. CC1(C)C(c2ccccc2)=NC(c2cccnc2)=[N+]1[O-]  -0.104%
23. CC(=O)c1ccc(NC(=O)C(C)NCc2ccc(Cl)cc2)cc1 (centres undefined)  0.354%
24. CN(/C(=N/S(=O)(=O)c1cccs1)c1ccccc1)c1ccc(O)cc1  1.51%
25. OCC#CC[N+]1(CC#Cc2ccccc2)CCCC1  3.31%
26. CC(=O)Nc1nc(C)c(Cc2ccccc2)c(=O)[nH]1  3.67%
27. CC1=C(C(=O)Nc2ccc(Cl)cc2)C(c2ccco2)NC(=O)N1 (centres undefined)  5.1%
28. Cc1ccc(/C=C2\CCn3c2nc2cc(C(=O)O)ccc2c3=O)c(C)c1  5.89%
29. O=[N+]([O-])c1ccc(Sc2n[nH]c(-c3ccco3)n2)nc1  6.13%
30. CN1OC[C@@H]2CN(S(=O)(=O)c3cccc(C(F)(F)F)c3)[C@H](c3ccc(-c4cc5ccccc5o4)cc3)C[C@@H]21  6.6%
31. COc1ccc(-c2nc3c(s2)CCc2onc(-c4ccc(Br)cc4)c2-3)cc1  7.5%
32. Cc1ccc(N(C(=O)Cc2cccs2)C(C(=O)NCC2CCCO2)c2ccncc2)cc1 (centres undefined)  8.2%
33. O=C(CSc1nnc(-c2ccncc2)o1)Nc1cccc(Cl)c1  8.5%
34. Cc1cc(NC(=O)CSc2nnnn2-c2ccc(F)cc2)no1  12.3%
35. CC(C)NC(=O)Nc1ccc2c(c1)C(=O)N([C@H](C)CO)C[C@H](C)[C@@H](CN(C)Cc1ccc(C(F)(F)F)cc1)OCCCC[C@@H](C)O2  12.3%
36. CCNC(=O)N1CCNC(=O)C1CC(=O)Nc1ccc(C(=O)OCC)cc1 (centres undefined)  12.7%
37. C#CCOCCOCCOCCNc1nc(N2CCN(C(=O)C([C@@H](C)CC)n3cc(C(N)COC(=O)C(F)(F)F)nn3)CC2)nc(N2CCN(C(=O)[C@H](Cc3ccc(O)cc3)n3cc(C(N)[C@H](C)CC)nn3)CC2)n1 (some centres undefined)  13.4%
38. CC(C)CCNC(=O)Cn1c(=O)oc2cc(S(=O)(=O)N3CC(C)CC(C)C3)ccc21 (centres undefined)  13.5%
39. CN(C(=O)CN(CCO)CC(=O)N(C)C(C)(C)Cc1ccccc1)C(C)(C)Cc1ccccc1  14.9%
40. COc1ccc(CNC(=O)COC(=O)C2=Cc3ccccc3OC2)cc1  51.9%
41. Cc1cc(O)c(C(=O)/C=C/c2c(F)c(F)c(F)c(F)c2F)c(=O)o1  61.5%
42. CC1(C)Cc2c(sc(NC(=O)C(=O)NCC3CCCO3)c2C(=O)O)CO1 (centres undefined)  139%

In the case of COc1ccc(N2C(=O)/C(=C/c3ccco3)C(=O)NC2=S)cc1, the Potency is reported as 15.8 µM (active).
Cc1cc(NC(=O)CSc2nnc(-c3ccc(Cl)s3)o2)no1 was tested, and the Potency was 2.24 µM (active).
For CCN(c1ccc(NC(=O)COC(=O)CCc2nc3ccccc3n2-c2ccccc2)cc1)C(C)C, the Potency was 10 µM (active).
C=C1c2c(Cl)ccc(O)c2C(O)=C2C(=O)[C@]3(O)C(O)=C(C(N)=O)C(=O)[C@@H](N(C)C)[C@@H]3[C@@H](O)C12 (some centres undefined) was tested, and the Potency was 1.41 µM (active).
For CN(C)c1ccc(CSc2ccccc2)cc1, the Potency was 8.91 µM (active).
O=C(O)c1ccc2c(=O)n3c(nc2c1)/C(=C/c1ccc(OC(F)F)cc1OC(F)F)CC3 was tested, and the Potency was 20 µM (active).
For COc1ccc2c(c1)c(=Cc1ccc(N(C)C)cc1)c1cc(-c3ccccc3)[n+](C)n12, the Potency was 17.8 µM (active).
